CYP2C9 inhib: blockers of cytochrome P450 2C9 activity – biochemical, luminescence, ADME assay, primary screen; 96,000 compounds, 20% hits; CYP2C9 Supersomes, luciferin-H conversion; P11712; AID 777, 2007; inhibition, % at 5 µM;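 active = blocking of liver enzyme CYP2C9 beyond about 50% at 5 µM, limit read from the data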
CYP2C9 activ: human CYP2C9 activators, primary screen, biochemical, luminescence. recombinant CYP2C9, luciferin-H conversion; stronger effect = higher value; factor 1 = untreated enzyme, 0 = blocked. activation factor at 5 µM. 96,000 compounds, 1.4% hits. AID 1024, 2008;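 active = activation factor of 2 or more for CYP2C9 at a 5 µM dose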
Plk1 PBD FP: Plk1 polo box domain binding inhibitors, primary screen, biochemical, fluorescence polarization; 97,000 compounds, 0.13% hits; Serine/threonine-protein kinase PLK1 (Homo sapiens), P53350; inhibition, %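 (tested at about 20 µM)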; AID 693, 2007; Plk1 PBD phosphopeptide binding; in the data active = inhibition above about 34%, passing the limit was not always enough
PLK1 inh: human PLK1 kinase inhibitors, primary screen, biochemical, TR-FRET; inhibition, % at 10 µM; Serine/threonine-protein kinase PLK1 (Homo sapiens), P53350; recombinant PLK1 kinase, TR-FRET peptide phosphorylation; AID 619, 2007; 97,000 compounds, 0.53% hits;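 active = inhibition of 50% or more in the single-concentration screen; inactive = inhibition below 50%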
CYP2C19 activ: human CYP2C19 activators, primary screen, biochemical, luminescence; recombinant CYP2C19, luciferin-H EGE luminescence; stronger effect = higher value; 0 = fully inhibited enzyme, 1 = untreated enzyme; activation factor at 5 µM; 96,000 tested, under 10 active;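 active = activation factor of at least 2 at 5 µM in the primary screen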
Target sequence (P33261 whole entry, looked up): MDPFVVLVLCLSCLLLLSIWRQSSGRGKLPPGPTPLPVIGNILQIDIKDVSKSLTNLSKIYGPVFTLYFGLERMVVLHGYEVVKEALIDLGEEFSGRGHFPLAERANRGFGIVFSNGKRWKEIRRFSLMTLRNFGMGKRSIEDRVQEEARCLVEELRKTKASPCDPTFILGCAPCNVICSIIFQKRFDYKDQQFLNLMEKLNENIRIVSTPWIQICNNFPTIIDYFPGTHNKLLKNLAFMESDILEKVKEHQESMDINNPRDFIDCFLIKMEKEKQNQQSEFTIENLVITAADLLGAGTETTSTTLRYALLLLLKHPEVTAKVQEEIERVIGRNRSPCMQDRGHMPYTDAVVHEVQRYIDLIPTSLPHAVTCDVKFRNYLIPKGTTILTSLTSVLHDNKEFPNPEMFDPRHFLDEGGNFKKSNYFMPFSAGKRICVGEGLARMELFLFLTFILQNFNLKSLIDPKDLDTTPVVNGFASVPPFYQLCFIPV
CYP2C19 inh: blockers of cytochrome P450 2C19 activity – biochemical, luminescence, ADME assay, primary screen | P33261 | CYP2C19 Supersomes, luciferin-H EGE luminescence, 30 min | inhibition, % at 5 µM | 96,000 compounds, 21% hits;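 active = CYP2C19 inhibition above a set limit at 5 µM in the primary screen, cut at about 50% in these data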
Each line names hits and unclear results; the compound was inactive in the other large screens. Hits are enriched below; roughly 28% of the tested compounds scored in any of these assays.

CCOC(=O)COc1ccc(S(=O)(=O)Nc2ccc3c(c2)OCO3)cc1	CYP2C9 inhib 67.2, CYP2C19 inh 86.4
CCOC(=O)C1=C(NC#N)OC(C)=C(C)C1c1ccc(O)cc1 (centres undefined)	CYP2C9 inhib 70, CYP2C19 inh 96
COc1ccc(-c2nnc3ccc(SCC(=O)N4CCCCC4)nn23)cc1OC	none (no result: Plk1 PBD FP, PLK1 inh)
O=C(CN1C(=O)c2ccccc2S1(=O)=O)N1CCc2ccccc2C1	CYP2C19 inh 55
O=C(O)C1CCCCC1C(=O)NCCc1c[nH]c2ccccc12 (centres undefined)	CYP2C19 inh 75
O=C(O)[C@H]1CCCC[C@H]1C(=O)NCCc1ccccc1	none
C=CCn1c(SCC(=O)N2CCCC2)nc2scc(-c3cccs3)c2c1=O	none
COc1ccc(N2C(=O)C3CCCN3C2c2cccc(Br)c2)cc1 (centres undefined)	CYP2C9 inhib 52.1
Cc1ccc(SC(C)C(=O)Nc2ccncc2)cc1 (centres undefined)	CYP2C9 inhib 97, CYP2C19 inh 100
CC1(C)CC(=O)C2=C(C1)OC(N)=C(C#N)C21CCN(C(=O)OCc2ccccc2)CC1	none
N#Cc1nc(-c2ccccc2F)oc1NCc1cccc2c1OCO2	CYP2C9 inhib 86
Cc1cnn(C(=O)c2cc(-c3ccccc3)nc3ccccc23)c1	none
CCCS(=O)(=O)N1CCCC(C(=O)N2CCN(C(=O)OCC)CC2)C1 (centres undefined)	none
COc1cccc(CN(Cc2ccco2)C(c2ccc(F)cc2)c2nnnn2C(C)(C)C)c1 (centres undefined)	CYP2C9 inhib 50.6
O=C(NCCc1c[nH]c2ccccc12)c1cnc2sccn2c1=O	CYP2C9 activ 2.5, CYP2C19 inh 89
CC1CCCCC1NC(=O)c1ccc(S(=O)(=O)N2CCCC2)cc1 (centres undefined)	none
CCOCC(=O)Nc1ccccc1C(=O)OCC	none
CCCc1c(C)[nH]c2ccccc2c1=O	CYP2C9 activ 3.2
CCC(C)NC(=O)C1CCN(S(=O)(=O)c2cccs2)CC1 (centres undefined)	CYP2C9 inhib 52
O=C(CSc1nccn1-c1ccc(Cl)cc1)NCc1ccc2c(c1)OCO2	CYP2C9 inhib 98, CYP2C19 inh 100
CC(/C=N/NC(=O)c1cccnc1)=C\c1ccco1	none
CCc1nnc(NC(=O)Cc2ccc(OCc3c(C)noc3C)cc2)s1	none
COc1cc(C2SCC(=O)N2c2nnc(C34CC5CC(CC(C5)C3)C4)s2)cc(OC)c1OC (centres undefined)	none
Cc1ccc(NC(=S)NCCc2c[nH]c3ccccc23)cc1	CYP2C19 inh 86
O=C(Cn1c(=O)c2c(ncn2Cc2ccccc2)n(Cc2ccccc2)c1=O)N1CCc2ccccc21	none
OC(COc1ccc(Br)cc1)CN1CCOCC1 (centres undefined)	none (no result: Plk1 PBD FP, PLK1 inh)
CCc1ccccc1NC(=O)CSc1nnc([C@@H](N)Cc2ccccc2)o1	none (no result: CYP2C9 inhib, CYP2C9 activ, CYP2C19 activ, CYP2C19 inh)
CCC(c1nnnn1C1CCCCC1)N(Cc1ccco1)Cc1cc2ccc(OC)cc2[nH]c1=O (centres undefined)	CYP2C9 inhib 84, CYP2C19 inh 95
CCCn1nc2cc(C(=O)N(CC)c3ccc(OC)cc3)ccc2c1OCC	none
O=C(c1oc(=O)c2ccccc2c1-c1ccccc1)N1CCN(C2CCCCC2)CC1	CYP2C9 inhib 69.5, CYP2C19 inh 99.0
COc1ccccc1CC(=O)N(CCC#N)CCC#N	none (no result: CYP2C9 inhib, CYP2C9 activ, CYP2C19 activ, CYP2C19 inh)
COC(=O)COc1ccc(S(=O)(=O)NCCC2=CCCCC2)cc1C	CYP2C19 inh 98.7 (no result: Plk1 PBD FP, PLK1 inh)
CSc1ccc(-c2nnn(Cc3ccc(C)cc3)n2)cc1	CYP2C19 inh 62
COc1cccc(C(=O)Nc2ccc(N3CCN(Cc4ccccc4)CC3)cc2)c1	none
COc1ccc(NC(=O)N(CCc2ccccc2)Cc2cc3c(C)cc(C)cc3[nH]c2=O)cc1	none
Cc1nn(Cc2ccccc2Cl)c(C)c1NC(=O)c1cc(-c2ccc(F)cc2)on1	none
COc1ccc(C)cc1NC(=O)Cn1cnc2sc(C)c(S(=O)(=O)N3CCOCC3)c2c1=O	none (no result: CYP2C9 inhib, CYP2C9 activ, CYP2C19 activ, CYP2C19 inh)
Cc1cccc(-n2c(CCCN3C(=O)c4ccccc4C3=O)nc3ccccc3c2=O)n1	CYP2C19 inh 51.8
O=C(CCNS(=O)(=O)c1cccs1)NCc1ccco1	none
Cc1ccc2cc(CN(Cc3ccco3)C(=O)c3cccs3)c(=O)[nH]c2c1	none
Cc1ccc(OCCCC(=O)Nc2nccs2)cc1	CYP2C9 inhib 55, CYP2C19 inh 54
Cn1c(=O)c2c(nc(CN3CCN(C(=O)c4ccco4)CC3)n2Cc2ccccc2)n(C)c1=O	none
COC(=O)c1ccc(OCC(=O)Nc2nn(-c3ccccc3)nc2C(N)=O)cc1	none (no result: Plk1 PBD FP, PLK1 inh)
CCn1c(=O)c2c(n3cnnc13)-c1ccccc1CC21CCCCC1	none
COc1ccc(N(Cc2ccccc2)C(=O)CSc2nnc(Cn3nnc4ccccc43)o2)cc1	CYP2C9 inhib 74
Cc1cccc(NC(=O)CN2C(=O)N/C(=C/c3cc(C)n(C(C)C)c3C)C2=O)c1	CYP2C9 inhib 71
COc1ccc(C(=O)N(Cc2ccco2)Cc2cccs2)c(O)c1	CYP2C9 inhib 95.4, CYP2C19 inh 88.4
O=C(COc1ccc(Cl)cc1)NCc1nnc(SCC(=O)N2CCCCC2)o1	none
CCOc1ccc(NC(=O)CCNS(=O)(=O)c2ccc(Br)s2)cc1	none
CC1CCC/C(=N\NC(=O)COc2ccc(Cl)cc2Cl)C1 (centres undefined)	CYP2C19 inh 80
Cc1nc(SCC(=O)Nc2c(C)n(C)n(-c3ccccc3)c2=O)[nH]c(=O)c1C	none (no result: CYP2C9 inhib, CYP2C9 activ, CYP2C19 activ, CYP2C19 inh)
CCC/C(O)=C1\C(=O)CCCC1=NC(C)C(=O)O (centres undefined)	none
COC(=O)c1c(C)[nH]c(C(C)=O)c1C	CYP2C9 inhib 55
COc1ccccc1-n1c(SCC(=O)N2CCOCC2)nc(O)c(Cc2ccccc2)c1=O	none
CCCc1nnc(NC(=O)c2ccncc2)s1	CYP2C9 inhib 79.9
COc1ccccc1C(=O)NCC(=O)n1nc(C)cc1C	CYP2C9 activ 3
Cn1c(CCNC(=O)c2ccccc2F)nnc1SCc1nc2ccccc2c(=O)[nH]1	CYP2C9 inhib 64
COc1ccccc1CN(Cc1ccco1)S(=O)(=O)c1ccc(-n2cnnn2)c(OC)c1	CYP2C9 inhib 85, CYP2C19 inh 67
C=CCn1c(SCC(=O)Nc2c(C)n(C)n(-c3ccccc3)c2=O)nc2sc(C)c(-c3ccccc3)c2c1=O	none
Cn1c(SCC(=O)C(C)(C)C)nnc1-c1cccnc1	none
Cc1ccc(C(=O)NCCn2cc(SCC(=O)Nc3nnc(C)s3)c3ccccc32)cc1	CYP2C9 inhib 79.5, PLK1 inh 62.3, CYP2C19 inh 60.0
O=C(Nc1ccc(Nc2ccccc2)cc1)c1ccc(Br)o1	CYP2C9 inhib 51
Cc1ccc(-n2nc3cc(C)c(N)cc3n2)cc1	none
Cc1ccnc(NS(=O)(=O)c2ccccc2)n1	none
Cc1nn(C(=O)N2CCCCC2)c(C)c1CN1C(=O)c2ccccc2C1=O	CYP2C9 inhib 61, CYP2C19 inh 69
CCCS(=O)(=O)N1CCN(c2ccccc2F)CC1	CYP2C19 inh 68

Compound activity deposited in PubChem BioAssay by several laboratories.
